{
  "source": "PubChem BioAssay AID1745845",
  "about": "(National Center for Advancing Translational Sciences (NCATS), 2022)",
  "note": "Several values for one entry are separate records, joined by “and”; a condition that tells them apart may be missing. Equal entries are not always repeated. Hit rate of the full screen: of about 360,000 compounds, about 2,600 (0.72%) were called active. About 5% were inconclusive and are not listed. The sample holds actives, similar compounds and a random draw of the others, so the mix is not that of the screen. A number with no mark means an inactive call. The call rests on the fitted dose curve; in most records, active means well fitted inhibition curve with a large enough effect; inconclusive means small, poorly fitted or top-dose-only effect; inactive means no such curve, though single readings can be large or run the other way. On the % scale 0 is the no-effect control and ±100 the full control effect; potency means the concentration at half of the fitted maximal effect.",
  "data": [
    {"test": "Primary qHTS for Inhibitors of ATXN expression; further: nearly all actives have a fitted effect of over 55% in size", "details": "HEK-293 ATXN2-luciferase reporter, luminescence, 24 h; series mostly up to 57 µM; activity change, negative = inhibition: at the top concentration", "source_text": "University of Utah School of Medicine, Salt Lake City, Utah\nSpinocerebellar ataxia type 2 (SCA2) is a multisystem neurodegenerative disease caused by a dominantly acting mutation leading to expansion of a polyQ domain in the ataxin-2 protein (ATXN2). SCA2 patients develop progressive ataxia and later lose function in other neuronal systems. Prominent parkinsonian signs develop in some patients. Like many neurodegenerative disorders, no symptomatic or disease-modifying treatments are known.\nThe primary objective of the proposed research is to identify compounds inhibiting ATXN2 expression and to test them for efficacy in SCA2 mouse models. We have developed a cell-based assay paired with an in vivo mouse model using identical luciferase expression constructs. This approach takes advantage of an ATXN2-luciferase transgene, with the luciferase gene flanked by the upstream and downstream portions of the ATXN2 gene. Here we describe a 5-7 dose quantitative high thoroughput screen (qHTS) for compounds lowering ATXN2 expression. We screened the NIH Molecular Libraries Small Molecule Repository (MLSMR) and NCGC's mechanistically annotated (MIPE) and drug repurposing (NPC) collections of compounds for lowering expression of an ATXN2-luciferase reporter in HEK-293 cells. The assay is a multiplexed cell viability assay to ensure target reduction in the absence of cytotoxicity. Secondary qHTS assays included a CMV-luciferase reporter expressed in HEK-293 cells as well as a biochemical assay using recombinant luciferase to detect inhibitors of the reporter enzyme. Compounds that inhibit ATXN2 expression but is not cytotoxic were selected for confirmatory and secondary screens.\nPROTOCOL TABLE (as described by Inglese J, Shamu CE and Guy RK. 2007)\nSEQUENCE No. (e.g., 1, 2, 3, etc.); […] (e.g., Cells, Incubation, Reagent, etc.); VALUE; DESCRIPTION.\n1; Cells; 4 uL; white, solid bottom, 1536-well Greiner assay plate.\n2; Incubation; 2 hr; 37 degree C in 5% humidified CO2.\n3; Compounds; 23 nL; Kalypsis pintool (Wako USA) equipped with a 1536-well pin head.\n4; Incubation; 24 hr; 37 degree C in 5% humidified CO2.\n5; Reagent; 1 uL; Gly-Phe-7-Amino-4-trifluoromethylcoumarin.\n6; Incubation; 30 min; 37 degree C in 5% humidified CO2.\n7; Detection; Fluorescence; ViewLux plate reader (PerkinElmer).\n8; Reagent; 3 uL; SteadyGlo luciferase solution (Promega).\n9; Incubation; 5 min; room temperature.\n10; Detection; Luminescence; ViewLux plate reader (PerkinElmer).\nNOTES (numbers refer to Sequence numbers above)\n1. S2 cells expressing ATXN2-luciferase reporter were suspended in phenol-red free DMEM and dispensed in assay plates using a Multidrop Combi dispenser (Thermo Fisher Scientific).\n2. Assay plates were incubated. Evaporation was prevented by covering assay plates with metal lids containing holes to allow gas diffusion.\n3. Compounds were added in a dose response manner with the final concentrations of 57, 11.4, 2.28, 0.46, 0.091, 0.018, 0.0037 uM. Vehicle-only plates, with DMSO being pin-transferred to columns 5-48, were inserted uniformly at the beginning and the end of each library to monitor and record any shifts in assay performance.\n5. 125 uM Gly-Phe-7-Amino-4-trifluoromethylcoumarin (MP Biomedicals) working concentration was used at a final concentration of 25 uM.\n7. To assess cell viability; the assay plates were read using the ViewLux high-throughput CCD imager (PerkinElmer), wherein single end-point fluorescence measurement was acquired (excitation 405/10; emission 540/25 nm).\n8. Detection reagent SteadyGlo Luciferase (Promega) was added to the assay plate.\n10. Luminescence is then measured on the ViewLux imager equipped with a clear emission filter using a 2 sec exposure. All screening operations were performed on a fully integrated robotic system (Kalypsys) containing one RX-130 and two RX-90 anthropomorphic robotic arms (Staubli).\n[…]", "values": [
      {"compound": "Cc1ccc2nc(-c3ccco3)c(Cc3cccc(Cl)c3)n2c1", "activity change, negative = inhibition": "-20%"},
      {"compound": "COCC(C)NS(=O)(=O)c1ccc(N2CCCCS2(=O)=O)cc1", "note": "(centres undefined)", "activity change, negative = inhibition": "-1%"},
      {"compound": "COC(=O)c1cc(Cl)c(NC(C)=O)cc1OC", "activity change, negative = inhibition": "16.7%"},
      {"compound": "N#Cc1ccccc1Cn1cnc2nc3c(cc2c1=O)CCCC3", "activity change, negative = inhibition": "15.7%"},
      {"compound": "COc1cc(NC(=O)CN2CCN(S(=O)(=O)c3ccc(Br)cc3)CC2)cc(OC)c1", "activity change, negative = inhibition": "2.9%"},
      {"compound": "O=C(CCN1CCN(C/C=C/c2ccccc2)CC1)Nc1ccccc1Cl", "activity change, negative = inhibition": "-14.6%"},
      {"compound": "CCc1c2c(nc3ccc(O)cc13)-c1cc3c(c(=O)n1C2)COC(=O)[C@]3(O)CC", "Potency": "0.0061 µM (active)"},
      {"compound": "O=C(NCCc1ccccc1)C(=O)NCC(c1ccco1)S(=O)(=O)c1ccccc1", "note": "(centres undefined)", "activity change, negative = inhibition": "4.42%"},
      {"compound": "Fc1ccc2[nH]c3c(N4CCN(Cc5ccc6c(c5)OCO6)CC4)ncnc3c2c1", "Potency": "14.1 µM (active)"},
      {"compound": "CCc1nc2ccc(C(=O)N(C)CCN(C)C)cn2c1N(CC)CCOC", "activity change, negative = inhibition": "7.83%"},
      {"compound": "O=C(NC(Nc1nc2ccc([N+](=O)[O-])cc2s1)(C(F)(F)F)C(F)(F)F)c1ccccc1", "Potency": "0.891 µM (active)"},
      {"compound": "Cc1ccc(NC(=O)C(Cc2ccccc2)NS(=O)(=O)c2ccc3c(c2)oc(=O)n3C)cc1C", "note": "(centres undefined)", "activity change, negative = inhibition": "11.9%"},
      {"compound": "Cc1nn(Cc2ccccc2Cl)c(C)c1NC(=O)Cn1nc([N+](=O)[O-])c(Cl)c1C", "activity change, negative = inhibition": "-2.31%"},
      {"compound": "NC(=O)C1CCN(C(=O)c2cccc(NC(=O)c3nsc4ccccc34)c2)CC1", "activity change, negative = inhibition": "27%"},
      {"compound": "COC(=O)Cc1ccc(OCC(=O)Nc2ccc(OC(F)(F)F)cc2)cc1", "activity change, negative = inhibition": "-6.45%"},
      {"compound": "Cc1ccccc1-n1c(=O)c2ccccc2n(Cc2ccc(F)cc2)c1=O", "activity change, negative = inhibition": "-10.8%"},
      {"compound": "CNN/C(N=Cc1ccc([N+](=O)[O-])s1)=N\\S(=O)(=O)c1cc(C)c(Cl)cc1SCc1ccccc1", "activity change, negative = inhibition": "4.25%"},
      {"compound": "COC(=O)Nc1nc2ccc(C(=O)C3CC3)cc2[nH]1", "activity change, negative = inhibition": "0.457%"},
      {"compound": "O=C(CSc1cccc2cccnc12)N/N=C/c1cccnc1", "Potency": "22.4 µM (active)"},
      {"compound": "CC(Nc1ccc(-c2nc(-c3ccco3)no2)cc1[N+](=O)[O-])c1ccccc1", "note": "(centres undefined)", "activity change, negative = inhibition": "30.4%"},
      {"compound": "Cc1ccnc(NC(=O)C2CCN(S(=O)(=O)c3c(C)c(C)cc(C)c3C)CC2)c1", "Potency": "7.94 µM (active)"},
      {"compound": "COc1ccc(OC)c(-c2nc(C(N)=O)c3c(n2)n(-c2ccc4c(c2)OCO4)c(=O)n3C)c1", "activity change, negative = inhibition": "4.99%"},
      {"compound": "CC(OC(=O)c1ccc([N+](=O)[O-])cc1)C(=O)NCC1CCCCC1", "note": "(centres undefined)", "activity change, negative = inhibition": "-4.37%"},
      {"compound": "CC(C)Sc1oc(-c2cccs2)nc1S(=O)(=O)c1ccc(Cl)cc1", "activity change, negative = inhibition": "-4.47%"},
      {"compound": "O=C(NC1CCCC1)C1CCN(C(=O)Nc2cccc(Cl)c2)CC1", "activity change, negative = inhibition": "-2.76%"},
      {"compound": "CCn1c(-c2nonc2N)nc2c(C#CC(C)(C)O)ncc(OC[C@H]3CCCNC3)c21", "activity change, negative = inhibition": "-12.9%"},
      {"compound": "Cc1ccc2[nH]c(=O)c(CN(CCCN(C)C)C(=O)Nc3cccc(Cl)c3)cc2c1", "Potency": "15.8 µM (active)"},
      {"compound": "CCC(C)N(C(=O)CSc1nnnn1-c1ccccc1OC)C1CCS(=O)(=O)C1", "note": "(centres undefined)", "activity change, negative = inhibition": "1.29%"},
      {"compound": "O=C(COC(=O)CN1C(=O)C2CCCCC2C1=O)Nc1ccc(F)c(F)c1F", "note": "(centres undefined)", "activity change, negative = inhibition": "-0.766%"},
      {"compound": "NC(N)=N/N=C/c1ccc(OCc2ccc(Cl)cc2Cl)cc1", "Potency": "22.4 µM (active)"},
      {"compound": "CCOC(=O)c1c(C)[nH]c(C)c1S(=O)(=O)N1CCCC(C(=O)NCc2ccccc2Cl)C1", "note": "(centres undefined)", "activity change, negative = inhibition": "13.6%"},
      {"compound": "COC(=O)/C=C(/C)N", "activity change, negative = inhibition": "-1.98%"},
      {"compound": "CCC1CCCCN1CCCNC(=O)c1cc2c(Cl)nc3ccccc3c2s1", "note": "(centres undefined)", "Potency": "22.4 µM (active) and 31.6 µM (active)"},
      {"compound": "CCOC(=O)C(NC(C)=O)C(=O)Nc1ccc(OC)cc1", "note": "(centres undefined)", "activity change, negative = inhibition": "-27.3% [at 11.3 µM]"},
      {"compound": "COC(=O)[C@]12CCCCC=C1N(CCC1=CCCCC1)C(=O)[C@H](CC(=O)NCC1CCCCC1)C2", "activity change, negative = inhibition": "-33.3%"},
      {"compound": "COc1cc(Nc2ncc(F)c(Nc3ccc4c(n3)NC(=O)C(C)(C)O4)n2)cc(OC)c1OC", "activity change, negative = inhibition": "25.8%"},
      {"compound": "COc1ccc(S(=O)(=O)NCCSc2nnnn2-c2ccccc2)cc1", "activity change, negative = inhibition": "-23.7%"},
      {"compound": "CC(NCc1ccc2c(c1)nc(NC(=O)c1ccc(-c3cn[nH]c3)s1)n2CC(C)(C)O)C(C)(C)C", "note": "(centres undefined)", "Potency": "0.968 µM (active)"},
      {"compound": "CO[C@H]1C=CO[C@@]2(C)Oc3c(C)c(O)c4c(O)c(c(/C=N/N5CCN(C)CC5)c(O)c4c3C2=O)NC(=O)/C(C)=C\\C=C[C@H](C)[C@H](O)[C@@H](C)[C@@H](O)[C@@H](C)[C@H](OC(C)=O)[C@@H]1C", "activity change, negative = inhibition": "16.3%"},
      {"compound": "COc1ccc(NC(=O)C(=O)NCc2ccco2)cc1", "activity change, negative = inhibition": "26.5%"},
      {"compound": "O=C(NCCC1=CCCCC1)c1ccc2c(c1)N(Cc1ccccc1F)C(=O)c1ccccc1S2(=O)=O", "activity change, negative = inhibition": "-14.3%"},
      {"compound": "Cc1nnc(SCc2cc(=O)c3cc(F)ccc3[nH]2)n1C", "activity change, negative = inhibition": "10.9%"},
      {"compound": "COc1cccc(-c2cccc(NC(=O)C3CCN(C4CCC4)CC3)c2)c1", "activity change, negative = inhibition": "3.94%"},
      {"compound": "CCOc1ccc(CCNC(=O)c2cc3c(=O)n(C)c4ccccc4c3n2C)cc1", "activity change, negative = inhibition": "-18.4%"},
      {"compound": "O=[N+]([O-])c1ccccc1/C=C/CN1CCC(O)CC1", "activity change, negative = inhibition": "-12.1%"},
      {"compound": "CN(C)C(=O)c1cccc(-c2cnc3c(NC=O)cc(-c4ccc(F)cc4)cn23)c1", "Potency": "25.1 µM (active)"},
      {"compound": "O=C(NCc1ccc(F)cc1)c1ccc2nc(N3CCCCC3)sc2c1", "activity change, negative = inhibition": "8.82%"},
      {"compound": "COc1ccccc1-n1nnnc1SCC(=O)NC(=O)Cc1ccccc1", "activity change, negative = inhibition": "1.79%"},
      {"compound": "O=C1CC(c2nnc(Cc3ccc(Cl)cc3)o2)CN1c1ccccc1", "note": "(centres undefined)", "activity change, negative = inhibition": "-6.28%"}
    ]}
  ]
}
